Laboratory results reported in article PMC7819943, “Rice protein-binding microarrays: a tool to detect cis-acting elements near promoter regions in rice”.
Over roughly 68,000 sequences, “fluorescence intensity (a.u.)” has its median near 9,100; the highest 2% begin near 16,000. Many of the other results were omitted from the sample, so the highest values are more common in it than they were.

Molecular target: OsWRKY34 (Oryza sativa, UniProt Q0JBA9 1-250)
Test: protein-binding microarray (RPBM); PBS, 2% BSA, 51.3 ng/ul salmon testes DNA, 50 uM zinc acetate, 200 nM TF, 25 C, 1 h; high values mean tight binding
Settings: protein: recombinant; tags: N-terminal polyhistidine and DsRed monomer fusion (pET32a); label: CyDye5-dUTP incorporated in the synthesized complementary strand; 3' TTTTT single-stranded linker to array surface; dsDNA, one strand shown
Method in brief: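 Binding signal is reported as fluorescence intensity per feature (arbitrary units) from an Axon 4000B scanner. Incubation used 200 nM of each Ni–NTA-purified, N-terminally polyhistidine- and DsRed-fused transcription factor from E. coli BL21-CodonPlus on a double-stranded custom Agilent array for 1 h at 25 °C, with 50 µM zinc acetate in the buffer, followed by washing.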

OsWRKY34, sequence (Q0JBA9 entry or part of it): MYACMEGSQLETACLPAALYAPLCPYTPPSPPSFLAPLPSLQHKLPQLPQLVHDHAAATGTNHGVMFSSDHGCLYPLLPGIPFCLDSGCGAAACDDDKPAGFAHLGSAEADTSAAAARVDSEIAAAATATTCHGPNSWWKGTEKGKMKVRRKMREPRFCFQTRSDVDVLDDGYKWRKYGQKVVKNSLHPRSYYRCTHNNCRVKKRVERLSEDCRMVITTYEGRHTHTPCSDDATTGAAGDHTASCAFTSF

Going from “GTTCCCAACGGTCACCTCGTCGTCGTTGCCAAATCTGCCACGGAGTCACCTAGTGCAG” to “ATCACGTCGCCTCGTTTCTTGCCTCGCCGCTCGTTGCTCGCGGAGTCACCTAGTGCAG”, the binding signal rises from 8670 fluorescence intensity (a.u.) to 12200 fluorescence intensity (a.u.).

Compared with “AATACCAAGTTTATTTCTCACCTGCATTTTAGATTCTCATCGGAGTCACCTAGTGCAG”, “TAGTCCACCTTTTATTACCCAAGTTTCAATTTGGACCACCCGGAGTCACCTAGTGCAG” is higher in binding signal: 9050 fluorescence intensity (a.u.) for the first, 9740 fluorescence intensity (a.u.) for the second.

Compared with “TCCCTTCCCTGTTCCTGGCGACGTGTCACCTTCTTATTCGCGGAGTCACCTAGTGCAG”, “ATAAACATTGACTCGCCGGAGTAGTTTTGAAACGTTTGACCGGAGTCACCTAGTGCAG” is higher in binding signal: 8050 fluorescence intensity (a.u.) for the first, 9180 fluorescence intensity (a.u.) for the second.

Compared with “GCAACCAACATCCCGGCGGCGAGCTCGTACGTACCAAATCCGGAGTCACCTAGTGCAG”, “CACACCACACACTGATGCAACGGCACTTAAGCGCACGAAGCGGAGTCACCTAGTGCAG” is lower in binding signal: 10800 fluorescence intensity (a.u.) for the first, 8060 fluorescence intensity (a.u.) for the second.

Going from “CGTCGGTGTGGTATGCTTGTCGCGCGGCGGCGCGGCCGTACGGAGTCACCTAGTGCAG” to “CCTACCTCCTACTCCTTATCCTCCACTTCGTCGCATTACACGGAGTCACCTAGTGCAG”, the binding signal falls from 8790 fluorescence intensity (a.u.) to 8750 fluorescence intensity (a.u.).

Going from “CGACTGCAGCTGATCCGGATTCAACACGGACATAGTACACCGGAGTCACCTAGTGCAG” to “ATTTAGTTCTCAACATACCCCTTTTCATCTTTTTGTCAGACGGAGTCACCTAGTGCAG”, the binding signal rises from 8550 fluorescence intensity (a.u.) to 8840 fluorescence intensity (a.u.).

Compared with “GTTGACTTTTTGATTAACGTTTGACCATTCGTTTTATTCACGGAGTCACCTAGTGCAG”, “TCATTCATATTATTTATTATTTAGTTGTTTGACTTTTTTTCGGAGTCACCTAGTGCAG” is higher in binding signal: 9480 fluorescence intensity (a.u.) for the first, 9600 fluorescence intensity (a.u.) for the second.

Compared with “CTTTTTAATCAACGTTTGACCATTCGTCTTATTCAATTTTCGGAGTCACCTAGTGCAG”, “CGTTGACTTTTTAGTACATGTTTGACCATTCGTCTTATTCCGGAGTCACCTAGTGCAG” is higher in binding signal: 10900 fluorescence intensity (a.u.) for the first, 36100 fluorescence intensity (a.u.) for the second.

Going from “ACACCGTTGACTTTTTAGTACGTATTTGACCATTCGTCTTCGGAGTCACCTAGTGCAG” to “TCATTGACTTTTCGATCAACGTTTGACCATTTGTTTTATTCGGAGTCACCTAGTGCAG”, the binding signal falls from 36700 fluorescence intensity (a.u.) to 16700 fluorescence intensity (a.u.).

Going from “AATATTTTTTTTTACTGTTTTCACTTTGACCATTAATATTCGGAGTCACCTAGTGCAG” to “GCTGTTGACTTTCGACCTACGTTTGACCATTCGTTTTATTCGGAGTCACCTAGTGCAG”, the binding signal rises from 9790 fluorescence intensity (a.u.) to 20600 fluorescence intensity (a.u.).

Going from “GCCATTTGTACGTTTCTATTTTCTCAGTAATCAGACCATTCGGAGTCACCTAGTGCAG” to “CCCGTCTCCTCGCCTGCCGATCTCCATCCTGCTAGCAGAGCGGAGTCACCTAGTGCAG”, the binding signal falls from 11600 fluorescence intensity (a.u.) to 8930 fluorescence intensity (a.u.).

Going from “AGATACATACGCCCACCCGCCGCGCCCACTTCCGTCCAAACGGAGTCACCTAGTGCAG” to “TCCTCCTGTCTCTGCCTCTGCTCGGCTAGTCTAGTGTACTCGGAGTCACCTAGTGCAG”, the binding signal rises from 8490 fluorescence intensity (a.u.) to 8810 fluorescence intensity (a.u.).

First: GTATTTAATTAGCTCCTCGTCTTGTTCTGCTAAGCTACTACGGAGTCACCTAGTGCAG
Second: TTGTCATCCTCGCCACCTCATTCTTTCTTTCTTTCATCTCCGGAGTCACCTAGTGCAG
The binding signal of the first is lower: 9460 fluorescence intensity (a.u.) for the first, 12900 fluorescence intensity (a.u.) for the second.

Compared with “ACATAACACCACTTGATACTATTTCTCTTAATTAATTACTCGGAGTCACCTAGTGCAG”, “GACTTTTTAGTACGTGTTTGACCATTCGTCTTATTCAAAACGGAGTCACCTAGTGCAG” is higher in binding signal: 9670 fluorescence intensity (a.u.) for the first, 11900 fluorescence intensity (a.u.) for the second.

First: CCGTTGACTTTTTAGTACGTGTTTGACCATTCGTCTTATTCGGAGTCACCTAGTGCAG
Second: GTTGACTTTTTAGTACGTGTTTGACCATTCGTCTTATTCACGGAGTCACCTAGTGCAG
The binding signal of the first is higher: 32300 ± 947 fluorescence intensity (a.u.) for the first, 10100 ± 646 fluorescence intensity (a.u.) for the second.

First: CCATTGTTAGGGTTAAGTCTTATTTCACCACATCGTTTTTCGGAGTCACCTAGTGCAG
Second: GGCTTACCCAAGAATAACGATCCAACTTGGGGAGGGAGGGCGGAGTCACCTAGTGCAG
The binding signal of the first is lower: 8740 fluorescence intensity (a.u.) for the first, 10000 fluorescence intensity (a.u.) for the second.

Going from “TTTGACGCTGTTGACTTTTTTTAACATGTTTGACTGTTCGCGGAGTCACCTAGTGCAG” to “TTGACTTTTTTAAACATGTTTAACTGTTCGTCTTATTAAACGGAGTCACCTAGTGCAG”, the binding signal falls from 32700 fluorescence intensity (a.u.) to 8820 fluorescence intensity (a.u.).

Compared with “TTTGACACCGTTGACTTTTTTAAACATGTTTAACTGTTCGCGGAGTCACCTAGTGCAG”, “AATGTTTGACACCGTTGACTTTTTAACACATGTTTGACCGCGGAGTCACCTAGTGCAG” is higher in binding signal: 33900 fluorescence intensity (a.u.) for the first, 39300 fluorescence intensity (a.u.) for the second.

Going from “GAGCCCGTACTCATTTCTCGCCAAGTGCACCACTTCACTCCGGAGTCACCTAGTGCAG” to “TCCTCTACTGGTTCTACGTCTTCTCATAATCAACCCAAATCGGAGTCACCTAGTGCAG”, the binding signal rises from 10700 fluorescence intensity (a.u.) to 11700 fluorescence intensity (a.u.).

First: CGCTCATCTATTTCTTTGTAGTACAACGCAGGCGCTCACACGGAGTCACCTAGTGCAG
Second: CTTCCCATGGCTTTTACTCTCCACTCGAAATCTCGTAACACGGAGTCACCTAGTGCAG
The binding signal of the first is lower: 8090 fluorescence intensity (a.u.) for the first, 11100 fluorescence intensity (a.u.) for the second.

First: TAGCTCCATTGTTCGATCTCATCTCCCTTAGCTAGCTACTCGGAGTCACCTAGTGCAG
Second: AATCGATTCTCCACTACTCTCTCGTCATTGTTCCCATGTTCGGAGTCACCTAGTGCAG
The binding signal of the first is lower: 8130 fluorescence intensity (a.u.) for the first, 20100 fluorescence intensity (a.u.) for the second.

Compared with “CTCGTCATTGTTCCCATGTTTTTCTATTTCATTTCTAATTCGGAGTCACCTAGTGCAG”, “GCATCACTATTCACTCCATGTTCTCTCTTCCTACTCTCCACGGAGTCACCTAGTGCAG” is lower in binding signal: 9350 fluorescence intensity (a.u.) for the first, 8250 fluorescence intensity (a.u.) for the second.

Compared with “GCAGCATCACTCCATGTTCTCTCTTCCTACTCTCCATACTCGGAGTCACCTAGTGCAG”, “ACACACTACTACTACTCTTCTCCCTCTCCATCTCTTCCCTCGGAGTCACCTAGTGCAG” is lower in binding signal: 16800 fluorescence intensity (a.u.) for the first, 8320 fluorescence intensity (a.u.) for the second.

First: CTTATGTCTCACTAAATATTTACTTTTGCCATCGGCAAATCGGAGTCACCTAGTGCAG
Second: GTCACCTTTTCTTTTATCAACATTCATTTGTTTTATTACTCGGAGTCACCTAGTGCAG
The binding signal of the first is lower: 8080 fluorescence intensity (a.u.) for the first, 8270 fluorescence intensity (a.u.) for the second.

Compared with “AATTCAACGCACGTCTCTTGTCCTGCACTTCTGCTATGCCCGGAGTCACCTAGTGCAG”, “AATTCTATGCCTCGATACATTTTTGGTGTTTATTATGGTTCGGAGTCACCTAGTGCAG” is lower in binding signal: 11000 fluorescence intensity (a.u.) for the first, 8460 fluorescence intensity (a.u.) for the second.

Compared with “CTCACCGCGCCGCTCACCTCCTCAAGACCACCACCCACCACGGAGTCACCTAGTGCAG”, “ACAAATCCTGGTCATTTCTTGACCGTATGAATTCTAGAAACGGAGTCACCTAGTGCAG” is lower in binding signal: 9730 fluorescence intensity (a.u.) for the first, 9650 fluorescence intensity (a.u.) for the second.

Going from “CAACCTCTTGCTAACTTTCCTTTGAGTCTATCTCTCTCATCGGAGTCACCTAGTGCAG” to “AGAATCTGACGTTTTATTTCTGAAACTTTCTTTGCATGCACGGAGTCACCTAGTGCAG”, the binding signal falls from 10700 fluorescence intensity (a.u.) to 8030 fluorescence intensity (a.u.).

In the case of “AAGAAATCTCTTTGAAAAACTTGCATGCTAACTTGAGACGCGGAGTCACCTAGTGCAG”, the binding signal is reported as 44900 fluorescence intensity (a.u.).
